The list is not random: actives were taken first. Their share in the collection is about 21%.
DT40 TDP1 no CPT: qHTS for Inhibitors of human tyrosyl-DNA phosphodiesterase 1 (TDP1): qHTS in cells in absence of CPT. DT40 Tdp1-/- hTDP1 cells, no CPT, ATP luminescence, 48 h. Potency, µM (series often up to 46.2 µM), for inactives: at the top dose activity change, negative = growth inhibition, usual class: inhibitors. 15% of 420,000 active. AID 686978, 2013; note: potency is the fitted concentration of half-maximal effect; % is set by controls: 0 for no effect and ±100 for the full control effect; nearly all actives have a fitted effect of over 55% in size
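Readout: luminescence from CellTiter-Glo after 30 min in the dark at RT. Cells: DT40 Tdp1-/- with stable hTDP1, 400/well. Exposure: compounds alone, ≥48 hr, 37 °C.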
D3 antag: blocks the human D3 dopamine receptor. P35462. D3R cells, DiscoveRx beta-arrestin luminescence, antagonist mode; active compounds read low. max response, negative = inhibition, %. 2.5% of 360,000 active. AID 652054; in the data active = max response below about -50%; inconclusive = no clear call, values can overlap the other calls; note: % is set by controls: 0 for no effect and ±100 for the full control effect
Target sequence (P35462 whole entry, looked up): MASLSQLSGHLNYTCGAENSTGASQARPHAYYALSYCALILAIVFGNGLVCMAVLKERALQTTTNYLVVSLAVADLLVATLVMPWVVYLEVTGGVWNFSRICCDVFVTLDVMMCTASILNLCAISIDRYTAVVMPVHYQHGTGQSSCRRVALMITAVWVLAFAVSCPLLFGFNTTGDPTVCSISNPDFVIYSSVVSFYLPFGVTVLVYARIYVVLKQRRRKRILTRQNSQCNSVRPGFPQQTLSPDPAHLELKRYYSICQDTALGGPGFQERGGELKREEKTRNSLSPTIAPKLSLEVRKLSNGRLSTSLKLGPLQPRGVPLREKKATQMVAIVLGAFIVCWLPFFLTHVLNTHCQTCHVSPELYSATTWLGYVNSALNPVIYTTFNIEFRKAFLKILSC
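Cells plated overnight at 1500 cells/well, then exposed to library compounds with dopamine controls for 90 minutes at 37 degrees C. DiscoveRx reagent added for 30–60 minutes at room temperature; luminescence read, quantitative HTS format.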
ClpP mod: qHTS Assay for Activators of ClpP; ATP-dependent Clp protease proteolytic subunit (Bacillus subtilis (strain 168)), P80244; purified B. subtilis ClpP, FRET peptide cleavage, 20 min; Potency, µM (doses to about 57.5 µM), without a hit: at the highest dose activity change, negative = active; 1.9% of 340,000 active; active = well fitted falling curve with a large enough effect; inconclusive = small, poorly fitted or top-dose-only effect; inactive = no such curve, though single readings can be large or run the other way; note: potency is the fitted concentration of half-maximal effect; the source files actives as falling curves though it sought activators and does not explain the sign; nearly all actives have a fitted effect of over 65% in size
Target sequence (P80244 whole entry, looked up): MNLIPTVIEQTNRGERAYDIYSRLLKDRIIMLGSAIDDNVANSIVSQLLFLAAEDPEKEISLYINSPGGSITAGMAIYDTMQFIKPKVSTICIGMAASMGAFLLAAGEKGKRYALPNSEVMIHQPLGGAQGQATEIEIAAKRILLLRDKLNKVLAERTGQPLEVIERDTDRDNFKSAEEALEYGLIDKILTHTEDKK
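Buffer: 100 mM Tris/HCl pH8, 100 mM KCl, 0.05% low protease BSA, 2.5% glycerol, 0.01% Tween-20. ClpP 10 microg/mL final; 20 min RT; delta FRET normalized to ADEP and DMSO controls.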
IL1B secr inh: inhibitors of inflammasome signaling (IL-1 beta secretion) | THP-1 LPS/ATP IL-1B secretion, AlphaLISA, 16 h; active compounds read low | activity change, % at 57.5 µM | 4.7% of 360,000 active; in the data active = activity change below about -50%; inconclusive = mostly about -30% to -49%; note: % is set by controls: 0 for no effect and ±100 for the full control effect
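THP-1 cells pretreated 1 hr with compounds (up to 57.5 uM final), then stimulated with LPS (250 ng/mL final) plus ATP (1.25 mM final); secreted IL-1B measured by AlphaLISA after 16 hr, decreased signal indicating inhibition.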
DRD3 agonist: activates the human D3 dopamine receptor; max activation, %; 0.58% of 410,000 active; D3R DiscoveRx beta-arrestin cells, luminescence, 90 min; P35462; in the data active = max activation above about 30%; note: 0% is about no effect
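Agonist mode: compounds and dopamine controls were applied to plated cells for 90 min at 37 degrees C after an overnight attachment at 1500 cells/well. Luminescent read-out followed 30 - 60 minutes at room temperature with DiscoveRx detection reagent.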
TDP1 cell CPT: DT40-hTDP1 cell growth loss with CPT; 12% of 420,000 active; Potency, µM (doses to about 46.2 µM), for inactives: at the highest dose activity change, negative = growth inhibition, most hits filed as inhibitors; AID 686979; chicken DT40 Tdp1-/-;hTDP1 cells + 20 nM CPT, ATP luminescence, 48 h; note: potency is the fitted concentration of half-maximal effect; % is set by controls: 0 for no effect and ±100 for the full control effect; nearly all actives have a fitted effect of over 55% in size
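Chicken DT40 Tdp1-/- cells complemented with human TDP1, 400 cells/well, exposed to compounds plus 20 nM camptothecin for at least 48 h at 37 C; viability read as ATP content by CellTiter-Glo luminescence.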
The depositor's hits bear a star; i = inactive; ? = inconclusive; · = not tested or not shown. Unless noted, calls come from the whole dose curve; as a rule, active = well fitted inhibition curve with a large enough effect; inconclusive = small, poorly fitted or top-dose-only effect; inactive = flat fitted curve, though single readings scatter.

SMILES	DT40 TDP1 no CPT	D3 antag	ClpP mod	IL1B secr inh	DRD3 agonist	TDP1 cell CPT
CCN1C(=O)CC(NC2CCN(C(=O)c3ccc(F)cc3)CC2)C1=O (stereo not drawn)	6%	-19	-1%	i	-4	9%
COc1ccc(C(=O)N2CCN(c3ccc(C)c(C)c3)CC2)cc1OC	16µM*	-3	3%	21	1	?
O=C(CN1C(=O)C2C3CC(C(Br)C3Br)C2C1=O)Nc1ccc(C(=O)O)cc1 (stereo not drawn)	0%	-1	1%	27	-15	-12%
COc1cc(NC(=O)c2ccnc(N)c2)cc(C(=O)Nc2cccc(C(F)(F)F)c2)c1	21µM*	15	-10%	-19	-21	23µM*
CC1CCN(S(=O)(=O)c2ccc(C(=O)N3CCCC(C(F)(F)F)C3)cc2)CC1 (stereo not drawn)	?	0	·	?	22	18µM*
CN1CCC(N2CCN(C3CN(C4CCCCC4)S(=O)(=O)C3)CC2)CC1 (stereo not drawn)	1%	0	0%	0	3	6%
O=C(NCCCN1CCCC1)c1ccc2c(c1)N(Cc1ccccc1F)C(=O)c1ccccc1S2(=O)=O	8%	?	-1%	?	-13	-16%
CC(C)(C)NC(=O)Cn1c(=O)c(=O)n(Cc2ccccc2)c2ccc(Cl)cc21	-8%	10	-10%	-6	4	-6%
CCN(CC)CCN(Cc1cc2cc3c(cc2[nH]c1=O)OCO3)C(=S)NCc1ccco1	?	12	-1%	-63*	-16	?
CCC(=O)N1CCCC1(C)C(=O)NCc1ccc(SC)cc1 (stereo not drawn)	-8%	0	-2%	-18	-5	-10%
Cc1ccccc1Cn1c(=O)n(CC2CCC(C(=O)NCCc3ccccc3)CC2)c(=O)c2ccccc21 (stereo not drawn)	29µM*	3	1%	30	-3	21µM*
CC(C)Oc1cccc(C(=O)C2CCCN(C(=O)c3cncs3)C2)c1 (stereo not drawn)	-19%	3	-2%	26	7	?
COc1cc2c(cc1NC(=O)/C=C/c1cc(OC)c(OC)c(OC)c1)oc1ccccc12	15µM*	57	-15%	0	5	21µM*
CC1=CC(C)(C)n2c(O)c(N=N)c3c(C)c(C)cc1c32	?	45	·	-9	16	-15%
CC(C)c1ccccc1NC(=S)NCC1(N(C)C)CCCCC1	5%	-7	1%	-25	-11	-7%
COc1ccc(N2CCN(Cc3cc(=O)oc4cc(-c5ccccc5)c(O)cc34)CC2)cc1	6.5µM*	-10	32µM*	0	1	5.8µM*
C=CCNC(=O)c1c(N)n(-c2ccc3c(c2)OCO3)c2nc3ccccc3nc12	13µM*	8	-10%	18	16	12µM*
Nc1nnc(-c2cc3ccccc3oc2=O)s1	?	23	25µM*	-13	-8	-22%
O=C1CCCN1C(=O)CSc1nnnn1-c1ccccc1	0%	2	0%	11	1	-9%
C=CCn1c(C)nnc1SCC(=O)N1c2ccccc2NC(=O)C1(C)C	?	0	-2%	-2	-2	9%
COc1ccccc1CCC(=O)Nc1nccs1	?	-19	-1%	-6	-15	-17%
Cc1ccc(NC(=O)COc2ccc3c(c2)CCC3)nc1	-26%	12	·	-8	-1	4%
CCCn1c(SCC(=O)N2CCCC(C)C2)nnc1-c1cccnc1 (stereo not drawn)	-15%	12	·	-2	19	-10%
CCCCc1cc(=O)oc2cc(C)cc(OCC(=O)N3CCC(C(=O)O)(c4ccccc4)CC3)c12	-21%	1	5%	0	1	3%
CCN(C[C@H]1N[C@@](Cc2ccccc2)(C(=O)OC)[C@H]2C(=O)N(C)C(=O)[C@@H]12)S(=O)(=O)c1ccc(C(C)(C)C)cc1	18µM*	10	-1%	11	28	?
SMILES	DT40 TDP1 no CPT	D3 antag	ClpP mod	IL1B secr inh	DRD3 agonist	TDP1 cell CPT
CCc1ccc2oc(-c3ccc(C)c(NC(=O)COc4ccccc4Cl)c3)nc2c1	?	·	-15%	·	·	-9%
Cc1ccn2c(Nc3ccc4c(c3)OCO4)c(-c3ccco3)nc2c1	?	·	4%	·	0	23µM*
CN(C)c1ccc(NC(=O)Cn2nnc3sc4c(c3c2=O)CCC(C(C)(C)C)C4)cc1 (stereo not drawn)	?	·	1%	·	9	?
N#Cc1ccc(Nc2nc(-c3ccccc3)c(C(=O)c3ccccc3)s2)cc1	23µM*	45	-11%	-52*	6	18µM*
Cc1ccc(-c2nc3sc(CCNC(=O)c4ccco4)c(C)n3n2)cc1	18µM*	·	-3%	·	40*	?
CCOc1ccc(NC(=O)C(=O)c2cc(C)n(-c3cc(C)cc(C)c3)c2C)cc1	21µM*	·	-4%	·	4	?
CC(=O)NC(c1ccc(F)c(F)c1)c1nc(-c2cccc(F)c2)cs1 (stereo not drawn)	-26%	4	-3%	-16	5	21µM*
Cc1nc2c3ccccc3nc(NNC(=O)CCC(=O)N3CCN(c4ccccc4)CC3)n2n1	?	-9	-1%	8	1	?
Cc1ccc2c(c1)C(=C(C#N)C#N)C(=O)N2CCN1CCCCC1	18µM*	-55*	·	-10	-13	23µM*
CCN(CC)CCNC(=O)c1ccc2c(=O)n3nc(Nc4cccc(Cl)c4C)sc3nc2c1	2.6µM*	·	-10%	·	2	4.6µM*
COc1ccc(-c2cc(C(=O)N/N=C/c3sccc3C)c3ccccc3n2)c(OC)c1	?	-16	-11%	-9	-14	?
N#Cc1ccc(C(=O)Nc2cc(-c3ccccc3)nn2-c2ccccc2)cc1	-28%	1	-3%	-17	12	?
COc1cc2ccccc2cc1C(=O)N/N=C/c1ccc2c(c1)OCO2	2.6µM*	-15	-15%	51	-3	4.6µM*
COc1ccc(-c2noc(CCC(=O)NCCCN3CCN(c4ccc(F)cc4)CC3)n2)cc1	18µM*	-23	0%	0	-13	18µM*
Cc1cnc(NC(=O)CN2CCN(c3ccccc3F)CC2)s1	-17%	8	-4%	7	-14	?
Cc1ccc(S(=O)(=O)N2CCCCC2CCNC(=O)C(=O)NC2CCCC2)cc1 (stereo not drawn)	21µM*	-14	0%	7	-12	?
